40 compounds from the supplement of paper PMC11383364 can be followed below.

“And” between values parts separate entries of the source, which are not always exact repeats. Equal entries are not always repeated. ± gives the standard deviation of the averaged measurements.

The test concerns SUM149. Kind of test: percent difference in area under dose-response curve of relative cell number, RPMI vs HPLM; higher = drug relatively more effective in HPLM than RPMI (negative = less effective in HPLM). Particulars: treatment time: 72 h; dose range: 10-point, 1 nM to 20 µM; media compared: RPMI vs HPLM. The procedure:
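SUM149 triple-negative breast cancer cells, 500 cells/well in 384-well plates, were grown in RPMI or human plasma-like medium (HPLM) with 5% dialyzed FBS. They were pin-transferred with an anticancer plus metabolic-inhibitor library in 10-point dose series (20 µM to 1 nM). After 72 h, cells were fixed, stained with bisbenzimide and counted by Acumen plate cytometry. The AUC of relative survival vs dose was computed per medium, and the percent difference in AUC between RPMI and HPLM is reported.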
`Nc1ccn([C@@H]2O[C@H](CO)[C@@H](O)C2(F)F)c(=O)n1` [Gemcitabine]: the “percent difference in area under dose-response curve” value (“percent difference in area” for short) was -24.6 ± 5.4%.

For `CCN(CCCOc1ccc2c(Nc3cc(CC(=O)Nc4cccc(F)c4)[nH]n3)ncnc2c1)CCOP(=O)(O)O` [Barasertib], the “percent difference in area” value was -20.6%. On to `C=CC(=O)Nc1cccc(Oc2nc(Nc3ccc(N4CCN(C)CC4)cc3OC)ncc2Cl)c1`, for which the “percent difference in area” value stood at 3.23%. In the case of `CN(Cc1cnc2nc(N)nc(N)c2n1)c1ccc(C(=O)N[C@@H](CCC(=O)O)C(=O)O)cc1` [Methotrexate], the “percent difference in area” value was -7.17%.

In the case of `O=c1[nH]cc(F)c(=O)[nH]1` [5_Fluorouracil], the “percent difference in area” value amounted to 0.782%. As to `O=C(/C=C/c1ccc2ccccc2n1)c1ccncc1`, the “percent difference in area” value was 7.96%. In the case of `Cn1cnc2c(F)c(Nc3ccc(Br)cc3Cl)c(C(=O)NOCCO)cc21` it was -3.35%; in that of `Nc1nc2c(c(=O)[nH]1)C[C@@H](CCc1ccc(C(=O)N[C@@H](CCC(=O)O)C(=O)O)cc1)CN2` [Lometrexol], -68%. In the case of `S=c1nc[nH]c2nc[nH]c12` [6_Mercaptopurine], the “percent difference in area” value was -31.7%.

`c1ccc2c(CCNc3ccc(Nc4ccncc4)cc3)c[nH]c2c1`: the “percent difference in area” value is -22.6%. Regarding `CCCCCCCC/C=C\CCCCCCCC(=O)NCCO` [Oleylethanolamide], the “percent difference in area” value is 2.18%. `CC(C)CC(=O)Nc1n[nH]c2c1CN(C(=O)C1CCN(C)CC1)C2(C)C`: the “percent difference in area” value was -18.5%. In the case of `COC(=O)Nc1nc2cc(C(=O)c3cccs3)ccc2[nH]1` [Nocodazole] it was -17.2%. Turning to `CCCCCCCCc1ccc(CCC(N)(CO)CO)cc1` [Fingolimod], the “percent difference in area” value amounted to 3.22 ± 1.4%. With `CC[C@@]1(O)C(=O)OCc2c1cc1n(c2=O)Cc2cc3c(CN(C)C)c(O)ccc3nc2-1` [Topotecan_HCl], the “percent difference in area” value is -48.7%.

On to `O=C(/C=C/c1cccc(S(=O)(=O)Nc2ccccc2)c1)NO` [Belinostat], for which the “percent difference in area” value is -13%. For `CC(C)c1cc(-c2n[nH]c(=O)n2-c2ccc3c(ccn3C)c2)c(O)cc1O` [Ganetespib], the “percent difference in area” value is -31.8%.

For `NC(=O)Nc1cc(-c2cccc(F)c2)sc1C(=O)N[C@H]1CCCNC1`, the “percent difference in area” value was -2.68%. With `Cc1ccc(F)c(NC(=O)Nc2ccc(-c3cccc4[nH]nc(N)c34)cc2)c1` [Linifanib], the “percent difference in area” value worked out at 0.938%. In the case of `CC1(C)CCC(c2ccc(Cl)cc2)=C(CN2CCN(c3ccc(C(=O)NS(=O)(=O)c4ccc(N[C@H](CCN5CCOCC5)CSc5ccccc5)c(S(=O)(=O)C(F)(F)F)c4)cc3)CC2)C1` it was -1.13% and -0.0577%. The same measure for `CC(=O)N1CCN(c2ccc(OCC3COC(Cn4ccnc4)(c4ccc(Cl)cc4Cl)O3)cc2)CC1` (stereo not given) [Ketoconazole]: -8.22%; for `CC1=C(/C=C/C(C)=C/C=C/C(C)=C/C(=O)Nc2ccc(O)cc2)C(C)(C)CCC1` [Fenretinide]: -3.15%. On to `C[C@@H](Oc1cc(-c2cnn(C3CCNCC3)c2)cnc1N)c1c(Cl)ccc(F)c1Cl` [Crizotinib], for which the “percent difference in area” value was -5.74%. The same measure for `C#Cc1cccc(Nc2ncnc3cc(OC)c(OCCCCCCC(=O)NO)cc23)c1`: 8.57%; for `Nc1nc(F)nc2c1ncn2[C@@H]1O[C@H](COP(=O)(O)O)[C@@H](O)[C@@H]1O` [Fludarabine_Phosphate]: -16.9%. The same measure for `CC(C)C[C@H](NC(=O)CNC(=O)c1cc(Cl)ccc1Cl)B(O)O`: -12.2%; for `Cc1nc2c(-c3cnc(N)nc3)nc(N3CCOCC3)nc2n1C(C)C`: -7.54%; for `CC(C)(C)C(=O)Nc1ccc2c(c1)C(=O)C(=O)c1ccccc1-2`: 2.11%. The same measure for `CO[C@H]1C[C@@H]2CC[C@@H](C)[C@@](O)(O2)C(=O)C(=O)N2CCCC[C@H]2C(=O)O[C@H]([C@H](C)C[C@@H]2CC[C@@H](OP(C)(C)=O)[C@H](OC)C2)CC(=O)[C@H](C)/C=C(\C)[C@@H](O)[C@@H](OC)C(=O)[C@H](C)C[C@H](C)/C=C/C=C/C=C/1C` [Deforolimus]: 2.18%; for `CCN1CCN(Cc2ccc(-c3cc4c(N[C@H](C)c5ccccc5)ncnc4[nH]3)cc2)CC1`: -3.13%.

With `Cc1ccc(C(=O)Nc2ccc(CN3CCN(C)CC3)c(C(F)(F)F)c2)cc1C#Cc1cnc2cccnn12` [Ponatinib], the “percent difference in area” value came to 16.9%. The same measure for `Cc1ccc(C(=O)c2cc(O)c(O)c([N+](=O)[O-])c2)cc1` [Tolcapone]: -5.18%; for `O=C(Cc1ccc(-c2ccc(OCCN3CCOCC3)cc2)cn1)NCc1ccccc1`: -13.1%; for `CCC(C)n1ncn(-c2ccc(N3CCN(c4ccc(OCC5COC(Cn6cncn6)(c6ccc(Cl)cc6Cl)O5)cc4)CC3)cc2)c1=O` (stereo not given) [Itraconazole]: -12%. The same measure for `COc1cc2c(cc1O)CC[C@@H]1[C@@H]2CC[C@]2(C)[C@@H](O)CC[C@@H]12` [2_Methoxyestradiol]: 6.52%.

Take `C[C@@H]1CN(CC(=O)Nc2ccc3c(c2)Cc2cccc(-c4cc(=O)cc(N5CCOCC5)o4)c2S3)C[C@H](C)O1`: the “percent difference in area” value was -5.04%.

With `COC(=O)Nc1ccc(-c2nc(N3CCOCC3)c3cnn(C4CCN(C(=O)OC)CC4)c3n2)cc1`, the “percent difference in area” value is 0.775%.

Turning to `C=C(c1ccc(C(=O)O)cc1)c1cc2c(cc1C)C(C)(C)CCC2(C)C` [Bexarotene], the “percent difference in area” value is -2.87%. As to `COc1ccc2cc(-c3nc(-c4ccc([S+](C)[O-])cc4)[nH]c3-c3ccncc3)ccc2c1` (stereo not given) [Tie2_kinase_inhibitor], the “percent difference in area” value is -0.194%.

Turning to `COc1cc(Nc2c(C#N)cnc3cc(OCCCN4CCN(C)CC4)c(OC)cc23)c(Cl)cc1Cl` [Bosutinib], the “percent difference in area” value worked out at 7.19%.
